Measured values published in PubChem BioAssay (NCI).
Several values for one entry are separate records, joined by “and”; a condition that tells them apart may be missing. Identical values can stand only once. About 83,000 compounds went through this panel and 20% of them were active in at least one assay; those are over-represented in the sample as a whole.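 Single-concentration screen, 48 h exposure, 96-well plates. Endpoint: percent growth. Below 10 = active.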 Activity calls are given as the source filed them.

Legend:
Test in all cases: NCI-60 one-dose screen, 48 h (100 = growth as untreated, 0 = no growth, -100 = all killed)
Details in all cases: 10 µM unless noted
HCT-15 colon = tested on: HCT-15 colon
HT29 colon = tested on: HT29 colon
SNB-75 CNS = tested on: SNB-75 CNS
SNB-19 CNS = tested on: SNB-19 CNS
U251 CNS = tested on: U251 CNS
PC-3 prostate = tested on: PC-3 prostate
SK-MEL-5 melanoma = tested on: SK-MEL-5 melanoma
UACC-62 melanoma = tested on: UACC-62 melanoma
LOX IMVI melanoma = tested on: LOX IMVI melanoma
SK-MEL-28 melanoma = tested on: SK-MEL-28 melanoma
SK-MEL-2 melanoma = tested on: SK-MEL-2 melanoma
SN12C renal = tested on: SN12C renal
UO-31 renal = tested on: UO-31 renal
TK-10 renal = tested on: TK-10 renal
ACHN renal = tested on: ACHN renal
CAKI-1 renal = tested on: CAKI-1 renal
A498 renal = tested on: A498 renal
MOLT-4 leukemia = tested on: MOLT-4 leukemia
EKVX NSCLC = tested on: EKVX NSCLC
CCRF-CEM leukemia = tested on: CCRF-CEM leukemia

Compound	growth (HCT-15 colon)	growth (HT29 colon)	growth (SNB-75 CNS)	growth (SNB-19 CNS)	growth (U251 CNS)	growth (PC-3 prostate)	growth (SK-MEL-5 melanoma)	growth (UACC-62 melanoma)	growth (LOX IMVI melanoma)	growth (SK-MEL-28 melanoma)	growth (SK-MEL-2 melanoma)	growth (SN12C renal)	growth (UO-31 renal)	growth (TK-10 renal)	growth (ACHN renal)	growth (CAKI-1 renal)	growth (A498 renal)	growth (MOLT-4 leukemia)	growth (EKVX NSCLC)	growth (CCRF-CEM leukemia)
Nc1ccccc1SC1CC(=O)N(c2cccc3ccccc23)C1=O (configuration not stated)	99% (inactive)	106% (inactive)	76.4% (inactive)	96.7% (inactive)	97.3% (inactive)	87.7% (inactive)	96.7% (inactive)	82.6% (inactive)	97.1% (inactive)	96.3% (inactive)	92.6% (inactive)	98.3% (inactive)	68.6% (inactive)	113% (inactive)	97.5% (inactive)	79.7% (inactive)	88.8% (inactive)	83.5% (inactive)	–	–
CCOC(=O)C(CNc1ccccc1)C(=O)OCC	106% (inactive)	105% (inactive)	77.9% (inactive)	91.2% (inactive)	93.5% (inactive)	98.2% (inactive)	100% (inactive)	103% (inactive)	101% (inactive)	103% (inactive)	109% (inactive)	105% (inactive)	84.7% (inactive)	106% (inactive)	102% (inactive)	94.9% (inactive)	98.5% (inactive)	98.5% (inactive)	–	–
CCOC(=O)C(C(=O)OCC)C(c1ccccc1)N1CCN(c2ccccc2)CC1 (configuration not stated)	108% (inactive) and 94.8% (inactive)	107% (inactive) and 106% (inactive)	94.7% (inactive) and 103% (inactive)	99.4% (inactive) and 110% (inactive)	105% (inactive) and 98% (inactive)	110% (inactive) and 109% (inactive)	105% (inactive) and 102% (inactive)	98.7% (inactive) and 107% (inactive)	103% (inactive) and 98.4% (inactive)	109% (inactive) and 111% (inactive)	105% (inactive) and 100% (inactive)	98.2% (inactive) and 110% (inactive)	73.8% (inactive) and 78.9% (inactive)	–	105% (inactive)	112% (inactive) and 98.1% (inactive)	139% (inactive) and 107% (inactive)	103% (inactive) and 99.1% (inactive)	107% (inactive) and 103% (inactive)	95.9% (inactive)
COC(=O)[C@H]1CCCN1C(=O)C1CCCN1C(=O)[C@@H](Cc1ccccc1)NC(=S)Nc1cc(C(F)(F)F)cc(C(F)(F)F)c1 (some centres not stated)	95.8% (inactive) and 75.5% (inactive)	111% (inactive) and 72.6% (inactive)	85.4% (inactive) and 73.3% (inactive)	92.1% (inactive) and 86.7% (inactive)	98.8% (inactive) and 77% (inactive)	101% (inactive) and 53.3% (inactive)	100% (inactive) and 88.2% (inactive)	94.7% (inactive) and 90.3% (inactive)	103% (inactive) and 88.1% (inactive)	109% (inactive) and 99.4% (inactive)	109% (inactive) and 103% (inactive)	96.1% (inactive) and 84% (inactive)	94.6% (inactive) and 59.1% (inactive)	114% (inactive) and 90% (inactive)	98.4% (inactive) and 85.6% (inactive)	89.2% (inactive)	96.6% (inactive) and 81.4% (inactive)	91.3% (inactive) and 42.9% (inactive)	–	106% (inactive) and 72.2% (inactive)
CCN(CC)CCNc1cc(-c2cccc(OC(F)(F)F)c2)nc2ccc(N3CCCC3)cc12	24.3% (inactive) and 3.13% (active) and 13.6% (inactive)	10.9% (inactive) and -11.1% (active) and 1.35% (active)	86.4% (inactive) and 51.9% (inactive)	2.91% (active) and 15.2% (inactive) and 36.9% (inactive)	46.2% (inactive) and -36.6% (active) and 15.6% (inactive)	-94.4% (active) and 7.18% (active) and 28.2% (inactive)	-2.81% (active) and -88% (active) and 7.43% (active)	-64.9% (active) and -73.2% (active) and -23.9% (active)	-40.9% (active) and -59.6% (active) and -51.7% (active)	-9.25% (active) and -32.5% (active) and 11% (inactive)	52.2% (inactive) and -30.5% (active) and 4.6% (active)	3.62% (active) and 3.14% (active) and 38.1% (inactive)	10.4% (inactive) and -12.9% (active) and 29.7% (inactive)	–	24.4% (inactive) and 12.9% (inactive) and 27.7% (inactive)	49.1% (inactive) and 34.2% (inactive) and 23.1% (inactive)	71.2% (inactive) and 4.86% (active) and 50.8% (inactive)	-19.7% (active) and -14.3% (active) and 3.16% (active)	73.5% (inactive) and 59.5% (inactive) and 42.8% (inactive)	-30.4% (active) and -4.6% (active) and 2.25% (active)
Cc1c(Cl)cccc1NCN1C(=O)c2ccccc2C1=O	98.4% (inactive)	104% (inactive)	94.4% (inactive)	110% (inactive)	95.5% (inactive)	101% (inactive)	99.5% (inactive)	114% (inactive)	97% (inactive)	112% (inactive)	103% (inactive)	112% (inactive)	82.8% (inactive)	114% (inactive)	105% (inactive)	94.4% (inactive)	101% (inactive)	116% (inactive)	–	105% (inactive)
COc1ccccc1NC(=O)OCC#CCOC(=O)Nc1ccccc1OC	114% (inactive) and 88.6% (inactive)	100% (inactive) and 103% (inactive)	92.9% (inactive) and 84.7% (inactive)	104% (inactive) and 88.7% (inactive)	97.4% (inactive) and 96.4% (inactive)	102% (inactive) and 89.3% (inactive)	94.2% (inactive) and 88.6% (inactive)	83.7% (inactive) and 73.2% (inactive)	96.9% (inactive) and 100% (inactive)	106% (inactive) and 88.1% (inactive)	95.2% (inactive) and 95% (inactive)	107% (inactive) and 92.4% (inactive)	71.4% (inactive) and 80.2% (inactive)	99.2% (inactive) and 91.2% (inactive)	104% (inactive) and 100% (inactive)	94.3% (inactive) and 88.6% (inactive)	–	–	99% (inactive) and 96.1% (inactive)	83.1% (inactive) and 91.5% (inactive)
CC(/C=N/N1C(=O)c2ccccc2C1=O)c1ccccc1 (configuration not stated)	98.2% (inactive)	108% (inactive)	83% (inactive)	95.9% (inactive)	99.5% (inactive)	102% (inactive)	99.4% (inactive)	111% (inactive)	98.3% (inactive)	103% (inactive)	110% (inactive)	–	88.1% (inactive)	113% (inactive)	97.4% (inactive)	83.6% (inactive)	98% (inactive)	106% (inactive)	–	110% (inactive)
NCCSC(C[N+](=O)[O-])c1ccccc1Cl (configuration not stated)	22.4% (inactive)	36% (inactive)	105% (inactive)	102% (inactive)	77.6% (inactive)	68.1% (inactive)	85.1% (inactive)	92.6% (inactive)	31.4% (inactive)	-20.5% (active)	34.9% (inactive)	–	63.3% (inactive)	51.8% (inactive)	107% (inactive)	99.8% (inactive)	36% (inactive)	-32.1% (active)	100% (inactive)	0.339% (active)
